# Screens deposited in PubChem by National Center for Advancing Translational Sciences (NCATS).
# Six1-Eya2 inh: qHTS Assay for Inhibitors of the Six1/Eya2 Interaction; AlphaScreen GST-Six1/His-Eya2 binding, biochemical; active compounds read low; activity change, % (test concentration not listed); 360,000 compounds, 0.56% hits; AID 651725, 2012; in the data active = activity change below about -65%; inconclusive = mostly about -30% to -63%
# Target sequence (O00167 whole entry, looked up): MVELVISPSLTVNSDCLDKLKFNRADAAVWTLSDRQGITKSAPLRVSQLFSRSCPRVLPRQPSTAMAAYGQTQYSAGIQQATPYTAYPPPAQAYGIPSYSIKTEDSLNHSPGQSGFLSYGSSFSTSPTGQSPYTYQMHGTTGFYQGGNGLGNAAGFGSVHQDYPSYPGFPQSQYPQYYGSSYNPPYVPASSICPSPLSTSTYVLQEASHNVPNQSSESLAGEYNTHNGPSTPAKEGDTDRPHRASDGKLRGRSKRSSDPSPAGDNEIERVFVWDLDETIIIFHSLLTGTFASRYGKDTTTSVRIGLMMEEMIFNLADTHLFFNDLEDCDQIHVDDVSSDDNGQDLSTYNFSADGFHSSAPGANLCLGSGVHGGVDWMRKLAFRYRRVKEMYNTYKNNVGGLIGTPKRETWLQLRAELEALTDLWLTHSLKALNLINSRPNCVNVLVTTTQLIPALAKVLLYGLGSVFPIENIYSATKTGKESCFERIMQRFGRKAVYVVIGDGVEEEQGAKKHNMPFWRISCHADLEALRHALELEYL
# Target sequence (Q15475 whole entry, looked up): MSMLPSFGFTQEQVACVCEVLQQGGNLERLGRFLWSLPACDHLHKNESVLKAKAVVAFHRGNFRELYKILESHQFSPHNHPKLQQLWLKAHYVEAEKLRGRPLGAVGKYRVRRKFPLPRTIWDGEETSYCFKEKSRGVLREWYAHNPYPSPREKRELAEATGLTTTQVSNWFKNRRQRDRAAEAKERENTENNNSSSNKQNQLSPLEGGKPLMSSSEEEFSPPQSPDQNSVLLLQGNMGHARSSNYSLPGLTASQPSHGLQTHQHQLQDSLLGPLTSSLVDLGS
#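 Homogeneous AlphaScreen proximity assay pairing GST-Six1 with His-tagged Eya2 (added as 5X mix: 250 nM and 500 nM) in 50 mM Tris pH 8.0, 300 mM NaCl, 1 mM TCEP. Glutathione donor and nickel acceptor beads; 1 h, 37 °C, dark.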
# IL1B secr inh: qHTS for Inhibitors of Inflammasome Signaling: IL-1-beta AlphaLISA Primary Screen. AID 743279, 2014. 360,000 compounds, 4.7% hits. THP-1 LPS/ATP IL-1B secretion, AlphaLISA, 16 h; active compounds read low. activity change, % at 57.5 µM; in the data active = activity change below about -50%; inconclusive = mostly about -30% to -49%
#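 Secreted IL-1B measured by AlphaLISA bead assay after 16 h compound exposure of THP-1 cells; compounds (final up to 57.5 uM) added 1 h before LPS (250 ng/mL) and ATP (1.25 mM) stimulation; lower signal means less secretion.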
# TDP1 cell CPT: qHTS for Inhibitors of human tyrosyl-DNA phosphodiesterase 1 (TDP1): qHTS in cells in presence of CPT | Potency, µM (series often up to 46.2 µM), without a hit: top-dose activity change, negative = growth inhibition, most hits filed as inhibitors | 420,000 compounds, 12% hits | chicken DT40 Tdp1-/-;hTDP1 cells + 20 nM CPT, ATP luminescence, 48 h; note: potency is the fitted concentration of half-maximal effect; nearly all actives have a fitted effect of over 55% in size
#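 Cell growth measured by CellTiter-Glo luminescence after a minimum 48 h, 37 C compound exposure with 20 nM CPT in Tdp1-knockout DT40 cells stably expressing hTDP1, seeded 400/well; qHTS titration format.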
# DT40 TDP1 no CPT: qHTS for Inhibitors of human tyrosyl-DNA phosphodiesterase 1 (TDP1): qHTS in cells in absence of CPT. AID 686978, 2013. 420,000 compounds, 15% hits. Potency, µM (series often up to 46.2 µM), without a hit: at the highest dose activity change, negative = growth inhibition, usual class: inhibitors. DT40 Tdp1-/- hTDP1 cells, no CPT, ATP luminescence, 48 h; note: potency is the fitted concentration of half-maximal effect; nearly all actives have a fitted effect of over 55% in size
#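 DT40 Tdp1-/-;hTDP1 cells, no CPT (DMSO vehicle only), 400 cells/well; compounds pin-transferred; ≥48 hr, 37 °C; CellTiter-Glo 30 min RT dark, luminescence read.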
# CtBP-E1A inh: qHTS Assay for Inhibitors of the CtBP/E1A Interaction | AlphaScreen GST-E1A/His-CtBP binding, 1536-well; active compounds read low | activity change, % (no concentration beside the values) | 340,000 compounds, 0.49% hits; in the data active = activity change below about -65%; inconclusive = mostly about -30% to -63%
#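 In 5 uL wells, 23 nL compound meets equimolar GST-E1A and His-CtBP (5X stock 125 nM each) for 2 h, 37 °C. Beads (5X, 50 ug/mL) then 1 h, 37 °C, dark.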
# TDP1 inh: qHTS Assay for Inhibitors of Tyrosyl-DNA Phosphodiesterase (TDP1). AID 485290, 2010. Potency, µM (doses to about 130 µM), for the others: top-dose activity change, negative = inhibition, usual class: inhibitors. Tyrosyl-DNA phosphodiesterase 1 (Homo sapiens), Q9NUW8. 350,000 compounds, 0.28% hits. recombinant TDP1, AlphaScreen DNA substrate cleavage; note: potency is the fitted concentration of half-maximal effect; nearly all actives have a fitted effect of over 40% in size
#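 Here, a 5' biotin and 3' phosphotyrosine-FITC DNA oligonucleotide reports Tdp1 activity: intact substrate bridges AlphaScreen beads, while cleavage leaves a 3' phosphate and drops signal. All incubations at room temperature.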
# * = called active by the depositor; ? = inconclusive; . = no result shown. An excerpt weighted towards active compounds, which were near 18% of everything screened. Unless noted, calls come from the whole dose curve; as a rule, active = well fitted curve in the direction sought with a large enough effect; inconclusive = small, poorly fitted or top-dose-only effect, or another doubt; inactive = no such curve, though single readings can be large; an effect the other way counts as inactive or inconclusive. % is set by controls: 0 for no effect and ±100 for the full control effect.
SMILES,Six1-Eya2 inh,IL1B secr inh,TDP1 cell CPT,DT40 TDP1 no CPT,CtBP-E1A inh,TDP1 inh
CC(Nc1ncnc2sccc12)c1ccccc1 (centres undefined),7.1,-7.9,2.59µM*,0.92µM*,9.7,7.7%
O=S(=O)(O)c1cccc2c(N=Nc3ccc(O)c4ncccc34)cccc12,32.0,-0.1,?,11.0%,-92.3*,.
Cc1cc(-c2ccc(C)c(S(=O)(=O)NCCc3ccccc3)c2)on1,.,.,?,?,.,2.6%
O=C(CNC1CCCCC1)Nc1ccc([N+](=O)[O-])cc1C(=O)Nc1ccccc1F,-0.5,-13.7,?,-29.2%,-0.9,6.9%
COc1ccc(OCC(=O)Nc2c(C(=O)N3CCC(N4CCCCC4)CC3)oc3ccccc23)cc1,-6.7,?,?,?,-10.6,1.9%
C#Cc1ccc([C@H]2C=C(C(=O)NC3CC3)O[C@@H](OCC)[C@@H]2CCCO)cc1,-1.7,-4.4,?,23.1µM*,4.5,3.8%
Cn1nc(C(=O)N2CCOCC2)c([N+](=O)[O-])c1C(=O)N1CCOCC1,0.6,-4.5,-14.7%,2.2%,12.2,-2.7%
C=CCNC(=O)/C(C#N)=C/c1ccc(SC)cc1,3.6,-57.4*,-6.3%,?,0.3,6.5%
O=C(/C=C/c1cccc([N+](=O)[O-])c1)NC(=S)Nc1cccc(NC(=O)c2ccccc2Cl)c1,3.3,?,14.6µM*,13µM*,9.4,10.5%
CC(=O)Nc1ccc(NC(=O)COc2cc(C)cc3oc(=O)cc(C)c23)cc1,2.5,12.7,-10.6%,6.7%,2.0,2.3%
CC1CCN(c2ccc3c(c2)S(=O)(=O)c2cccc(C(=O)NC[C@@H]4CCCO4)c2C3=O)CC1,5.5,35.3,13µM*,?,5.6,-1.0%
Cc1csc(NC(=O)[C@@H](NC(=O)c2ccccc2)C(C)C)n1,4.6,15.9,?,8.2µM*,15.6,2.6%
CC(C)[C@H](NC(=O)c1ccccc1Cl)C(=O)Nc1nc(-c2ccccn2)cs1,-79.8*,70.5,5.8µM*,5.8µM*,-83.3*,7.7%
COc1cccc(C(=O)c2sc(Nc3ccc(C)cc3C)c(S(=O)(=O)c3ccccc3)c2N)c1,.,.,-10.3%,-29.9%,.,2.5%
COc1ccc(C(CCN2CCCC(C)C2)c2c(OC)cc(OC)c3c2OC(=O)CC3c2cc(OC)c(OC)c(OC)c2)cc1 (centres undefined),-6.1,-9.8,16.4µM*,?,-5.7,9.1%
COc1ccc(NC(=O)c2ccc(NC3CC(=O)N(c4ccc(C)cc4C)C3=O)cc2)cc1 (centres undefined),8.3,17.8,?,?,4.0,-1.2%
Cc1ccc(CNC(=O)Nc2cn(CC(C)C)c(=O)c3ccccc23)cc1,.,.,-19.8%,?,.,-1.1%
Cc1ccc(NC(=O)C2CCN(c3nnc(C)c4c(C)n(-c5ccccc5)nc34)CC2)cc1Cl,.,.,-1.6%,?,.,8.5%
CCc1c(C)sc(NC(=O)CSc2nc3c(c(C(F)(F)F)n2)CCc2ccccc2-3)c1C#N,4.4,19.8,20.6µM*,?,3.6,-2.8%
Cc1cc(CN2CCCCC2)oc1C(=O)O,4.4,0.1,-7.3%,-6.1%,1.6,7.9%
